Bioassay records: PubChem, National Center for Advancing Translational Sciences (NCATS)
Only some compounds are listed: those with a hit (about 7.1% of all), similar ones and a draw of the others.
S2 tox: cell viability loss in ATXN counter-screen; Potency, µM (doses to about 56.7 µM), most hits filed as cytotoxic; S2 cells (HEK-293 line with an ATXN2-luciferase reporter) viability, CellTiter-Fluor protease fluorescence, 24 h; 400,000 compounds, 0.49% hits; also: potency is read from the fitted curve at half-maximal effect; nearly all actives have a fitted effect of over 40% in size
IL1B secr inh: inhibitors of inflammasome signaling (IL-1 beta secretion). 360,000 compounds, 4.7% hits. activity change, % at 57.5 µM. THP-1 LPS/ATP IL-1B secretion, AlphaLISA, 16 h; hits give low values; in the data active = activity change below about -50%; inconclusive = mostly about -30% to -49%; also: % is scaled to controls: 0 for no effect and ±100 for the full control effect
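THP-1 cells pretreated 1 hr with compounds (up to 57.5 uM final), then stimulated with LPS (250 ng/mL final) plus ATP (1.25 mM final); secreted IL-1B measured by AlphaLISA after 16 hr, decreased signal indicating inhibition.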
ATXN2 expr inh: inhibitors of ATXN2 expression; 360,000 compounds, 0.72% hits; AID 1745845; Potency, µM (top dose mostly 57 µM), inactives show at the top dose activity change, negative = inhibition, usual class: inhibitors; HEK-293 ATXN2-luciferase reporter, luminescence, 24 h; also: potency is read from the fitted curve at half-maximal effect; % is scaled to controls: 0 for no effect and ±100 for the full control effect; nearly all actives have a fitted effect of over 55% in size
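qHTS (up to 57 uM final) was run with 24 h compound exposure of reporter cells at 37 °C. Each well was multiplexed: SteadyGlo luminescence measured ATXN2-luciferase expression after a fluorogenic Gly-Phe-AFC viability readout (25 uM final).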
SW480 rereplic: DNA re-replication induction in SW480 cells; Potency, µM (titrated, usually from 46.1 µM), for inactives: at the top dose re-replication activation, usual class: activators; 340,000 compounds, 1.8% hits; SW480 DNA re-replication, Hoechst DNA content imaging, 48 h; also: potency is read from the fitted curve at half-maximal effect; % of control where 0% means no effect; nearly all actives have a fitted effect of over 55% in size
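Compounds, transferred as 23 nL by pin tool, were incubated with cells for 48 hr; DNA content per nucleus was then quantified by Hoechst staining and fluorescence plate imaging.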
MCF10A rerep: DNA re-replication induction in MCF 10a cells | 350,000 compounds, 2.9% hits | MCF 10A DNA re-replication, Hoechst nuclear intensity, 48 h | AID 624296 | Potency, µM (doses to about 46.1 µM), for the others: top-dose activity, positive = re-replication, actives largely listed as activators; also: potency is read from the fitted curve at half-maximal effect; % of control where 0% means no effect; nearly all actives have a fitted effect of over 50% in size
PINK1 modulator: modulators of PINK1 expression; PINK1 immunofluorescence, high-content cytometry, 24 h; 410,000 compounds, 0.2% hits; Potency, µM (highest dose often 76.6 µM), inactives show top-dose activation (PINK1 increase), most hits filed as activators; AID 624263; active = well fitted activation curve with a large enough effect; inconclusive = small, poorly fitted or top-dose-only effect; cell line not stated here; also: potency is read from the fitted curve at half-maximal effect; % of control where 0% means no effect; nearly all actives have a fitted effect of over 65% in size
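Cells are seeded, rested 12 hours, then given compound at five concentrations or DMSO for 24 hours. After fixation, blocking and antibody staining, PINK1 amount and mitochondrial localization are scored; CCCP serves as control.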
* marks the source's active call; other numbers are inactive results; i = inactive; ? = inconclusive; / = no result shown; [ ] = another dose, or the depositor's remark. Unless noted, calls follow the shape of the dose curve; as a rule, active = well fitted curve in the direction sought with a large enough effect; inconclusive = small, poorly fitted or top-dose-only effect, or another doubt; inactive = no such curve, though single readings can be large; an effect the other way counts as inactive or inconclusive.

SMILES	S2 tox	IL1B secr inh	ATXN2 expr inh	SW480 rereplic	MCF10A rerep	PINK1 modulator
COc1cc2ccccc2cc1C(=O)N(CCN(C)C)c1nc2ccc(Br)cc2s1	i	-4.6	?	23.1µM*	?	2.5%
Cc1cc(-c2ccccc2)nc2oc(C(=O)NN)c(N)c12	/	24.6	-18.9%	?	?	6.4%
Cc1ccc(C(C)(C)C)c(OCCCn2ccnc2)c1	i	-26.1	-7.7%	17.3%	?	-1.5%
O=C(CCNc1cccc(F)c1)c1cccc([N+](=O)[O-])c1	i	-86.0*	-11.6%	-2.1%	?	-0.2%
CCC(C)(C)NC(=O)C(c1ccc(F)cc1)N(Cc1ccco1)C(=O)c1cnccn1 (configuration not stated)	i	-83.2*	5.5%	11.3%	-13.2%	/
N/N=C(/Cc1nc2ccccc2[nH]1)c1ccc([N+](=O)[O-])cc1	i	-5.8	38.7%	-2.7%	-2.3%	3.6%
COc1cc(=O)n2c(c1C(=O)NC(C)c1ccco1)CCN(C(=O)c1cccc(C)c1C)CC2 (configuration not stated)	i	/	/	/	/	-0.2%
O=C(N/N=C/c1ccccc1Cl)c1cccc(F)c1	i	?	51.0%	-5.3%	-2.0%	6.3%[38.3 µM]
CC1=C/C(=C(/c2cc(C)c(O)c(Br)c2)c2ccccc2S(=O)(=O)O)C=C(Br)C1=O	?	-70.7*	?	-34.8%	-1.0%	-1.6%
COc1ccc(/C=N/n2cc(-c3ccc(OC)cc3)nc2N)cc1	?	-8.6	-17.1%	?	-13.0%	/
COc1ccc2c(c1)[C@@H]1[C@H](CO2)[C@H](c2ccccc2)[C@]2(C)C(=O)Nc3ccc(C)cc3C(=O)N12	?	-2.0	?	11.0%	1.3%	0.7%
COCCNC(=O)C1CCCN(C(=O)c2cccnc2Oc2ccccc2)CC1 (configuration not stated)	i	-8.6	1.2%	/	/	1.8%
O=C(NCc1ccc(F)cc1)N1CCc2ccccc2C1	?	-3.1	-2.4%	-28.0%	-2.5%	0.8%
COc1ccc(F)c(CN2CCOc3ccc(CN4CCCCC4CO)cc3C2)c1 (configuration not stated)	i	/	/	/	/	-0.5%
Clc1ccccc1Nc1nc(-c2cccnc2)cs1	i	-86.7*	173.1%	-5.4%	-4.2%	-0.4%
CC(=O)OCCCNc1cc(SCc2ccco2)c2nonc2c1[N+](=O)[O-]	i	-103.4*	-31.7%	?	?	0.3%
C=C(c1ccc2nc(NC(=O)OC)[nH]c2c1)c1cccs1	?	45.9	8.6%	0.731µM*	0.581µM*	0.7%
O=C1Nc2ccc3c(c2C1=Cc1cc2c(cc1Br)OCO2)OCO3	?	-13.2	?	18.4µM*	5.17µM*	3.8%
COc1ccc(/C=C/C(O)=C2/C(=O)N(C)C3(C)CC2c2ccccc2O3)cc1 (configuration not stated)	i	-91.5*	?	?	?	-1.7%
CSCCC(NS(=O)(=O)c1ccc(Cl)cc1)C(=O)OCc1c(Cl)cccc1Cl (configuration not stated)	i	36.1	-31.2%	?	16.4µM*	39.8µM*
COc1ccc(C2C(C#N)=C(N)Oc3c2sc2nc(C)cc(C)c32)cc1 (configuration not stated)	?	-13.9	8.9%	?	16.4µM*	8.5%
CCCNc1nc(C)nc2c1cnn2CCc1ccccc1	i	-11.2	51.3%	-3.9%	-5.5%	-0.5%
Cc1cc(=O)n2c3ccccc3n(CC(O)CN3CCCC3)c2c1C#N (configuration not stated)	?	-65.1*	-19.3%	10.1%	?	/
O=C(O)c1ccc(-c2cc3cccnc3c(-c3ccc4nonc4c3)n2)cc1	/	/	-23.8%	/	/	/
CC1Cc2ccccc2N1C(=O)COC(=O)c1c2c(nc3ccccc13)CCCCC2 (configuration not stated)	i	?	-13.0%	?	20.6µM*	-1.7%
SMILES	S2 tox	IL1B secr inh	ATXN2 expr inh	SW480 rereplic	MCF10A rerep	PINK1 modulator
O=C(C[n+]1csc2ccccc21)c1ccc(O)c(O)c1	/	/	/	/	/	2.1%
c1cc2c(cc1C1CCCCC1)c1c3n2CCCNC3CCC1 (configuration not stated)	/	-83.4*	28.2µM*	17.6%[9.22 µM]	?	-1.5%
C[C@@H]1CCCCCCCCC(=O)OCCN[C@H](C)CCCCCCCCC(=O)OCCN[C@H](C)CCCCCCCCC(=O)OCCN1	20µM*	-58.6*	?	?	?	0.6%
Cc1ccc(-c2ccc(C(=O)O)c(C)n2)cc1	i	4.2	10.0%	2.31µM*	-46.5%	1.5%
O=C1/C(=C/c2ccccc2F)SC(=S)N1CCC(=O)N1CCCCC1CCO (configuration not stated)	?	-99.2*	-16.4%	?	23.1µM*	5.4%
O=C(COC(=O)/C=C/c1ccccc1)Nc1ccc(Cl)cn1	i	8.7	-12.6%	-11.1%	-0.1%	-0.9%
CC(C)N(Cc1ccccc1)C(=O)C1CCCN(c2ncnc3onc(-c4ccc(F)cc4)c23)C1 (configuration not stated)	?	/	?	/	/	2.7%
O=C(CC1(O)C(=O)N(Cc2ccccc2)c2ccccc21)c1ccncc1 (configuration not stated)	i	40.6	-1.0%	-1.1%[9.22 µM]	?	7.0%
Cc1noc(Cn2c(=O)c3cc4c(cc3n(CC(=O)Nc3ccccc3F)c2=O)OCO4)n1	i	/	6.1%	/	/	-1.0%
Fc1ccc(N2CCN(Cc3ccc4c(c3)CN(Cc3cccn3-c3cccnc3)CCO4)CC2)cc1	?	/	/	/	/	-0.3%
CCC(COC)NCc1cn(-c2ccc(OC)cc2)nc1-c1cccc(F)c1 (configuration not stated)	?	-82.2*	?	?	16.5%	3.5%
O=c1c2ccccc2n(Cc2ccccc2Cl)c(=O)n1CCc1ccccc1	i	/	11.5%	/	/	2.6%
Cc1cc(-c2nc3cccnc3s2)ccc1NS(=O)(=O)c1cccs1	/	8.3	53.8%	?	5.8µM*	0.7%
Cc1oc(-c2ccccc2NC(=O)C2CCCO2)nc1CNC(=O)c1cc(Cl)ccc1F (configuration not stated)	i	/	/	/	/	0.7%
CCOc1ccccc1Nc1nc2ccccc2nc1NS(=O)(=O)c1ccc(Cl)cc1	i	/	-3.9%	/	/	-3.2%
CC(C)c1nc2ccc(C(=O)NCc3ccc(N(C)C)cc3)cc2o1	/	/	/	/	/	0.1%
COc1ccc(-c2c3c(=O)n(C)c(=O)n(C)c3cn2C2CCCCC2)cc1	?	-53.8*	-6.9%	-14.2%	-2.6%	/
COc1ccccc1/C=C/c1nc(C#N)c(N2CCCCCC2)o1	/	/	/	/	/	0.4%
Cc1ccc(C(=O)O)cc1-c1ccc(/C=C2/NC(=O)N(c3ccccc3)C2=O)o1	i	18.6	-1.6%	?	13µM*	-0.7%
O=C1Nc2ccccc2N=C(c2ccc3c(c2)OCO3)C1N(CCc1ccccc1)C(=O)CSc1ncccn1 (configuration not stated)	7.94µM*	?	6.6%	/	/	0.6%
Cc1cc(Sc2ncnc(N)c2[N+](=O)[O-])ncn1	?	-100.0*	?	?	2.91µM*	4.5%
COc1ccc(/C=C(/NC(=O)c2ccccc2)C(=O)N/N=C/c2ccc3c(c2)OCO3)cc1OC	i	-68.6*	-6.2%	?	-15.3%	/
